Assay results taken from the supplement of paper PMC12350171.
Where a name gives a salt, the structure may show the parent alone. A number with no mark means an inactive call.

How the values were obtained:
Settings in all cases: 20 µM
[1] = test system: Salmonella enterica typhimurium; test: growth AUC normalised to DMSO control (fraction of control); higher = less growth inhibition, active = hit call of the paper
Procedure, shortened: (§1)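 Hemin and NAD were added to the medium for Haemophilus parainfluenzae. All pathogens, after two anaerobic passages, were inoculated at a starting OD578 of 0.01 into pre-reduced mGAM plates with 20 μM compound and 1% DMSO under breathable seals, and OD578 was read hourly for 24 h in three biological replicates. AUC of each growth curve was obtained with the trapezoidal rule up to the exponential-to-stationary transition and normalised to DMSO controls from the same plate.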

Shigella flexneri = test: as above
Procedure, shortened: as §1

Vibrio cholerae = test: as above
Procedure, shortened: as §1

[2] = test system: Yersinia pseudotuberculosis; test: as above
Procedure, shortened: as §1

P. vulgatus RND KO = test: growth AUC normalised to DMSO control (median) (fraction of control); higher = less growth inhibition, active = hit call of the paper
Procedure, shortened: (§2)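 For normalised area under the curve, growth curves were truncated at entry into stationary phase, integrated by the trapezoidal rule and divided against vehicle wells on the same plate. The curves came from strains passaged twice overnight without oxygen and then grown in mGAM in 96-well plates at a starting OD578 of 0.01. Each well held an approved-drug library compound at 20 μM with 1% DMSO, and OD578 was read hourly for 24 h in an anaerobic incubator. Values are medians of three biological replicates.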

P. vulgatus WT = test: as above
Procedure, shortened: as §2

[3] = test system: S. enterica typhimurium WT; test: as above
Procedure, shortened: as §2

[4] = test system: S. enterica typhimurium tolC KO; test: as above
Procedure, shortened: as §2
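Throughout, for growth AUC normalised to DMSO control (median): active when median AUC fell below 0.1.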

SMILES | growth AUC normalised to DMSO control [1] | growth AUC normalised to DMSO control (Shigella flexneri) | growth AUC normalised to DMSO control (Vibrio cholerae) | growth AUC normalised to DMSO control [2] | growth AUC normalised to DMSO control (P. vulgatus RND KO) | growth AUC normalised to DMSO control (P. vulgatus WT) | growth AUC normalised to DMSO control [3] | growth AUC normalised to DMSO control [4]
NS(=O)(=O)c1cc(C(=O)O)c(NCc2ccco2)cc1Cl [Furosemide] | 0.996 | 1.01 | 1.01 | 1.01 | 1.05 | 1.06 | 1.02 | 1.02
Clc1ccc(CSC(Cn2ccnc2)c2ccc(Cl)cc2Cl)cc1 (stereo not drawn) [Sulconazole nitrate] | 1.04 | 1.06 | 1.05 | 1.02 | 1.06 | 1.08 | 0.997 | 0.911
Cc1cc(=O)oc2cc(O)ccc12 [Hymecromone] | 1.01 | 1 | 0.998 | 0.95 | 1.03 | 1.05 | 0.999 | 1.02
Nc1nc(Cl)nc2c1ncn2[C@H]1C[C@H](O)[C@@H](CO)O1 [Cladribine] | 0.985 | 0.949 | 0.982 | 1 | 1.01 | 1.02 | 0.915 | 0.911
CC(CNC1CCCCC1)OC(=O)c1ccccc1 (stereo not drawn) [Hexylcaine hydrochloride] | 0.993 | 0.97 | 0.996 | 0.986 | 1 | 1.01 | 0.995 | 0.992
C#C[C@]1(O)CC[C@H]2[C@@H]3CCC4=C(CCC(=O)C4)[C@H]3CC[C@@]21C [Norethynodrel] | 1 | 1 | 0.994 | 0.992 | 0.992 | 1.01 | 0.996 | 0.993
CC1(C)NC(=O)N(c2ccc([N+](=O)[O-])c(C(F)(F)F)c2)C1=O [Nilutamide] | 0.928 | 0.977 | 0.957 | 1 | 0.964 | 0.952 | 0.992 | 0.999
Cc1ccc2c(c1)c1c3n2CCNC3CCC1 (stereo not drawn) [Pirlindole mesylate] | 0.988 | 0.999 | 0.993 | 0.964 | 1.02 | 1.03 | 0.998 | 0.992
CCCCNc1c(C(=O)OCC)c(C)nc2c1cnn2CC [Tracazolate hydrochloride] | 1 | 1.03 | 1.04 | 0.996 | 0.978 | 0.983 | 0.999 | 0.952
C1N2CN3CN1CN(C2)C3 [Methenamine] | 1.02 | 1.02 | 1.05 | 1.03 | 1 | 1.03 | 1 | 0.991
CC(C(=O)O)c1ccc(C(=O)c2cccs2)cc1 (stereo not drawn) [Suprofen] | 0.987 | 1.04 | 1.05 | 1.02 | 1.01 | 1.03 | 0.996 | 0.995
CCOCCn1c(N2CCCN(C)CC2)nc2ccccc21 [Emedastine difumarate] | 0.995 | 0.997 | 0.992 | 0.996 | 1.03 | 1.05 | 1 | 0.989
Cc1ccccc1OCC(O)CO (stereo not drawn) [Mephenesin] | 0.999 | 1 | 0.999 | 0.994 | 1.01 | 1.01 | 1 | 1
CC(=O)O[C@H]1C[C@@H]2CC[C@@H]3[C@H](CC[C@@]4(C)[C@H]3C[C@H]([N+]3(C)CCCCC3)[C@@H]4OC(C)=O)[C@@]2(C)C[C@@H]1N1CCCCC1 [Vecuronium bromide] | 1.01 | 0.979 | 1.01 | 1.02 | 0.955 | 0.998 | 1 | 1
CC1CNc2c(cccc2S(=O)(=O)N[C@@H](CCCNC(=N)N)C(=O)N2CC[C@@H](C)C[C@@H]2C(=O)O)C1 (stereo partly drawn) [Argatroban] | 1 | 1.03 | 1 | 1.02 | 1.03 | 1.06 | 1.01 | 0.996
O=C(Nc1cccc2c(=O)cc(-c3nnn[nH]3)oc12)c1ccc(OCCCCc2ccccc2)cc1 [Pranlukast] | 1.01 | 0.991 | 1 | 0.95 | 0.968 | 0.957 | 1.01 | 0.987

SMILES | growth AUC normalised to DMSO control [1] | growth AUC normalised to DMSO control (Shigella flexneri) | growth AUC normalised to DMSO control (Vibrio cholerae) | growth AUC normalised to DMSO control [2] | growth AUC normalised to DMSO control (P. vulgatus RND KO) | growth AUC normalised to DMSO control (P. vulgatus WT) | growth AUC normalised to DMSO control [3] | growth AUC normalised to DMSO control [4]
OCCN1CCN(CCCN2c3ccccc3Sc3ccc(Cl)cc32)CC1 [Perphenazine] | 0.99 | 0.975 | 0.91 | 1.01 | 1.01 | 0.989 | 1 | 0.929
NS(=O)(=O)c1cc2c(cc1Cl)NC(C(Cl)Cl)NS2(=O)=O (stereo not drawn) [Trichlormethiazide] | 0.974 | 1.04 | 0.957 | 0.986 | 0.974 | 0.982 | 1.01 | 0.999
CNCCC(Oc1ccccc1OC)c1ccccc1 (stereo not drawn) [Nisoxetine hydrochloride] | 0.949 | 1.02 | 1 | 0.993 | 1.01 | 1 | 0.957 | 0.91
CC[C@@H]1C(=O)OC[C@@H]1Cc1cncn1C [Pilocarpine nitrate] | 0.995 | 1 | 0.998 | 1.04 | 0.982 | 0.998 | 1 | 1
COc1ccc(C(=O)NCc2cccnc2)cc1C(=O)NCc1cccnc1 [Picotamide monohydrate] | 0.989 | 0.968 | 0.992 | 0.984 | 1 | 1.01 | 0.995 | 0.998
CC[C@H](C)C(=O)O[C@H]1C[C@H](O)C=C2C=C[C@H](C)[C@H](CC[C@@H](O)C[C@@H](O)CC(=O)O)[C@H]21 [Pravastatin] | 1.04 | 1.08 | 1.09 | 1.02 | 1.05 | 1.06 | 1.02 | 1.01
COc1ccc(-c2cc(=O)c3c(O)cc(O[C@@H]4O[C@H](CO[C@@H]5O[C@@H](C)[C@H](O)[C@@H](O)[C@H]5O)[C@@H](O)[C@H](O)[C@H]4O)cc3o2)cc1O [Diosmin] | 0.988 | 0.96 | 0.971 | 0.975 | 0.997 | 0.991 | 1 | 0.996
CC(=O)Oc1ccccc1C(=O)O [Acetylsalicylic acid] | 1.04 | 1.04 | 1.09 | 1.02 | 1.01 | 1.01 | 1.01 | 1.01
CCN(CC)CCOC(=O)C(Cc1cccc2ccccc12)CC1CCCO1 (stereo not drawn) [Nafronyl oxalate] | 0.985 | 0.977 | 0.943 | 0.992 | 0.993 | 0.989 | 0.994 | 0.959
CC(C)COCC(CN(Cc1ccccc1)c1ccccc1)N1CCCC1 (stereo not drawn) [Bepridil hydrochloride] | 1 | 0.965 | 0.875 | 1.02 | 0.996 | 0.982 | 0.986 | 0.906
CC(=O)OCC(=O)[C@@]12OC(C)(C)O[C@@H]1C[C@H]1[C@@H]3C[C@H](F)C4=CC(=O)C=C[C@]4(C)[C@@]3(F)[C@@H](O)C[C@@]12C [Fluocinonide] | 0.994 | 0.97 | 0.973 | 1.12 | 0.967 | 0.951 | 1.01 | 0.995
CCn1cc(C(=O)O)c(=O)c2cc(F)c(N3CCN(C)CC3)cc21 [Pefloxacin] | 0.00601 (active) | 0.0383 (active) | 0.0435 (active) | 0.0255 (active) | 1.01 | 0.799 | 0.00724 (active) | 0.00757 (active)
CC/C(=C(\c1ccccc1)c1ccc(OCCN(C)C)cc1)c1ccccc1 [Tamoxifen citrate] | 1.01 | 1.01 | 1 | 0.981 | 0.968 | 0.978 | 1 | 1.01
CCN(CC)CCOC(=O)c1ccc(N)cc1 [Procaine hydrochloride] | 1 | 0.992 | 1.01 | 1 | 1.02 | 0.989 | 0.992 | 0.998
CCC1(c2ccccc2)NC(=O)N(C)C1=O (stereo not drawn) [Mephenytoin] | 1.01 | 0.997 | 1.02 | 1.01 | 1 | 1.03 | 1 | 1
